Measured values: PubChem BioAssay AID1159580 (chemical genetic matrix, 2015)
Among all 5,500 compounds or so, about 2,000 (36%) were called active. Not shown: some 18% with an inconclusive outcome. Cut-off read from the data, not from the text of the source: active = normalized growth mostly below about 0.91 (no sharp cut-off); inconclusive = no clear call, values can overlap the other calls; inactive = mostly above about 0.92. This is one part of the list.

Assay: chemical genetic growth profiling, strain panel (AID 1159580);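 note: tested at 20 µM; growth read once vehicle control cultures reached saturation at 30 °C; 1 = growth at the plate median or of vehicle wells; lower values mean less growth of the strain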
Details: growth OD

Measured: normalized growth

NCCC(O)C(=O)NC1CC(N)C(OC2OC(CN)C(O)C(O)C2N)C(OC2OC(CO)C(O)C2O)C1O (stereo unspecified)
inactive: S. cerevisiae deletion strains, locus YAL013W, strain DEP1, hits give low values 1.04 | S. cerevisiae deletion strains, locus YBR021W, strain FUR4, hits give low values 0.976 | S. cerevisiae deletion strains, locus YBR229C, strain ROT2, hits give low values 1 | S. cerevisiae deletion strains, locus YCL029C, strain bik1, hits give low values 0.994 | S. cerevisiae deletion strains, locus YDL035C, strain GPR1, hits give low values 0.993 | S. cerevisiae deletion strains, locus YDL074C, strain BRE1, hits give low values 1.03 | S. cerevisiae deletion strains, locus YDL101C, strain DUN1, hits give low values 1 | S. cerevisiae deletion strains, locus YDL134C, strain PPH21, hits give low values 0.999 | S. cerevisiae deletion strains, locus YDL185W, strain tfp1, hits give low values 0.979 | S. cerevisiae deletion strains, locus YDL192W, strain arf1, hits give low values 1 | S. cerevisiae deletion strains, locus YDR101C, strain arx1, hits give low values 1 | S. cerevisiae deletion strains, locus YDR150W, strain NUM1, hits give low values 0.999 | S. cerevisiae deletion strains, locus YDR162C, strain NBP2, hits give low values 1.01 | S. cerevisiae deletion strains, locus YDR318W, strain mcm21, hits give low values 0.992 | S. cerevisiae deletion strains, locus YDR388W, hits give low values 0.998 | S. cerevisiae deletion strains, locus YDR502C, strain sam2, hits give low values 1 | S. cerevisiae deletion strains, locus YEL061C, strain CIN8, hits give low values 1 | S. cerevisiae deletion strains, locus YER110C, hits give low values 0.988 | S. cerevisiae deletion strains, locus YER155C, strain BEM2, hits give low values 0.993 | S. cerevisiae deletion strains, locus YER167W, strain BCK2, hits give low values 0.978 | S. cerevisiae deletion strains, locus YGL078C, strain dbp3, hits give low values 0.999 | S. cerevisiae deletion strains, locus YGL086W, strain mad1, hits give low values 0.989 | S. cerevisiae deletion strains, locus YGL248W, strain PDE1, hits give low values 0.994 | S. cerevisiae deletion strains, locus YGR078C, strain PAC10, hits give low values 1.01 | S. cerevisiae deletion strains, locus YGR135W, strain pre9, hits give low values 1.02 | S. cerevisiae deletion strains, locus YGR229C, strain SMI1, hits give low values 1.02 | S. cerevisiae deletion strains, locus YGR252W, strain gcn5, hits give low values 0.994 | S. cerevisiae deletion strains, locus YHR030C, strain SLT2, hits give low values 0.983 | S. cerevisiae deletion strains, locus YHR079C, strain IRE1 (second series), hits give low values 0.99 | S. cerevisiae deletion strains, locus YHR094C, strain hxt1, hits give low values 0.989 | S. cerevisiae deletion strains, locus YHR129C, strain ARP1, hits give low values 0.992 | S. cerevisiae deletion strains, locus YHR200W, strain rpn10, hits give low values 0.994 | S. cerevisiae deletion strains, locus YIL066C, strain RNR3, hits give low values 0.999 | S. cerevisiae deletion strains, locus YIL073C, strain SPO22, hits give low values 0.9 | S. cerevisiae deletion strains, locus YIL125W, strain kgd1, hits give low values 0.995 | S. cerevisiae deletion strains, locus YIR030C, strain dcg1, hits give low values 0.993 | S. cerevisiae deletion strains, locus YJL095W, strain BCK1, hits give low values 1.06 | S. cerevisiae deletion strains, locus YJL134W, strain LCB3, hits give low values 0.989 | S. cerevisiae deletion strains, locus YJL168C, strain set2, hits give low values 0.991 | S. cerevisiae deletion strains, locus YJL187C, strain SWE1 (second series), hits give low values 0.994 | S. cerevisiae deletion strains, locus YJR043C, strain POL32, hits give low values 1.04 | S. cerevisiae deletion strains, locus YJR075W, strain HOC1, hits give low values 1.02 | S. cerevisiae deletion strains, locus YKL009W, strain mrt4, hits give low values 0.978 | S. cerevisiae deletion strains, locus YKL068W, hits give low values 0.987 | S. cerevisiae deletion strains, locus YKL085W, strain MDH1 (second series), hits give low values 0.972 | S. cerevisiae deletion strains, locus YKL085W, strain MDH1, hits give low values 0.972 | S. cerevisiae deletion strains, locus YKL190W, strain CNB1, hits give low values 0.99 | S. cerevisiae deletion strains, locus YKR001C, strain vps1, hits give low values 1 | S. cerevisiae deletion strains, locus YLR039C, strain RIC1, hits give low values 1.02 | S. cerevisiae deletion strains, locus YLR058C, strain SHM2, hits give low values 0.986 | S. cerevisiae deletion strains, locus YLR102C, strain apc9, hits give low values 0.989 | S. cerevisiae deletion strains, locus YLR262C, strain YPT6, hits give low values 0.985 | S. cerevisiae deletion strains, locus YLR268W, strain sec22, hits give low values 1.02 | S. cerevisiae deletion strains, locus YLR330W, strain CHS5, hits give low values 0.981 | S. cerevisiae deletion strains, locus YLR342W, strain FKS1 (second series), hits give low values 0.968 | S. cerevisiae deletion strains, locus YLR371W, strain rom2, hits give low values 0.978 | S. cerevisiae deletion strains, locus YLR418C, strain cdc73, hits give low values 1.02 | S. cerevisiae deletion strains, locus YML016C, strain PPZ1, hits give low values 0.991 | S. cerevisiae deletion strains, locus YML032C, strain rad52, hits give low values 0.998 | S. cerevisiae deletion strains, locus YML124C, strain tub3, hits give low values 1 | S. cerevisiae deletion strains, locus YMR078C, strain ctf18, hits give low values 0.997 | S. cerevisiae deletion strains, locus YMR223W, strain ubp8, hits give low values 0.995 | S. cerevisiae deletion strains, locus YMR263W, strain SAP30, hits give low values 1.01 | S. cerevisiae deletion strains, locus YMR307W, strain GAS1, hits give low values 0.99 | S. cerevisiae deletion strains, locus YNL067W, strain RPL9B, hits give low values 1.03 | S. cerevisiae deletion strains, locus YNL128W, strain TEP1, hits give low values 1.02 | S. cerevisiae deletion strains, locus YNL153C, strain GIM3, hits give low values 1.01 | S. cerevisiae deletion strains, locus YNL233W, strain BNI4, hits give low values 1 | S. cerevisiae deletion strains, locus YNL250W, strain rad50, hits give low values 0.991 | S. cerevisiae deletion strains, locus YNL271C, strain bni1, hits give low values 0.983 | S. cerevisiae deletion strains, locus YNL298W, strain CLA4, hits give low values 1.01 | S. cerevisiae deletion strains, locus YNL307C, strain MCK1, hits give low values 0.997 | S. cerevisiae deletion strains, locus YNL322C, strain KRE1, hits give low values 0.997 | S. cerevisiae deletion strains, locus YNR052C, strain pop2, hits give low values 0.994 | S. cerevisiae deletion strains, locus YOL006C, strain TOP1, hits give low values 1.05 | S. cerevisiae deletion strains, locus YOL012C, strain htz1 0.88 | S. cerevisiae deletion strains, locus YOL147C, strain pex11, hits give low values 0.994 | S. cerevisiae deletion strains, locus YOR061W, strain CKA2, hits give low values 0.999 | S. cerevisiae deletion strains, locus YOR069W, strain VPS5, hits give low values 1.01 | S. cerevisiae deletion strains, locus YOR136W, strain idh2, hits give low values 0.993 | S. cerevisiae deletion strains, locus YOR144C, strain elg1, hits give low values 0.995 | S. cerevisiae deletion strains, locus YOR184W, strain ser1, hits give low values 0.982 | S. cerevisiae deletion strains, locus YOR316C, strain cot1, hits give low values 0.987 | S. cerevisiae deletion strains, locus YPL055C, strain LGE1, hits give low values 1.04 | S. cerevisiae deletion strains, locus YPL241C, strain CIN2, hits give low values 1.01 | S. cerevisiae deletion strains, locus YPR119W, strain clb2, hits give low values 0.993 | S. cerevisiae deletion strains, locus YPR141C, strain kar3, hits give low values 0.992 | S. cerevisiae deletion strains, locus YPR163C, strain tif3, hits give low values 1 | S. cerevisiae deletion strains, locus YPR167C, strain met16, hits give low values 0.994 | S. cerevisiae deletion strains, strain wtn01, hits give low values 0.993 | S. cerevisiae strains, strain wild type, hits give low values 0.992
